Potency data for 40 molecules are collected here from PubChem BioAssay (Tox21).

SMILES strings stand for the structures. Values joined by “and” are separate entries in the source; they are usually repeats but may differ in a detail not shown here. Equal entries are not always repeated. Records with an inconclusive call do not appear. Where a call stands in place of a potency, no number is given. Active and inactive are the calls of the source. The call rests on the fitted dose curve; in most records, active means well fitted cell-killing curve with a large enough effect in the repeat runs; inconclusive means weak or mixed curves; inactive means flat fitted curve, though single readings scatter.
Potency means the concentration at half of the fitted maximal effect.

The nature of the experiment: qHTS assay to identify small molecule antagonists of the TGF-beta/Smad signaling pathway - cell viability counter screen (AID 1346824). Further: nearly all actives have a fitted effect of over 50% in size. Particulars: SBE-bla HEK293T viability, CellTiter-Glo luminescence; series mostly up to 76.8 µM. From the text: U.S. Tox21 Program National Center for Advancing Translational Sciences [NCATS] NIH Chemical Genomics Center [NCGC] U.S. Environmental Protection Agency [EPA] National Institutes of Environmental Health Sciences [NIEHS] National Toxicology Program [NTP] U.S. Food and Drug Administration [FDA] Tox21 Assay Overview: Transforming growth factor beta (TGF-beta) superfamily consists of a large number of structurally related dimeric proteins that act as hormones or local mediators in regulating a wide range of biological functions. This superfamily includes TGF-betas themselves, the bone morphogenetic proteins (BMPs) and the activins. These ligands induce oligomerization of serine/threonine receptor kinases and phosphorylate the cytoplasmic signaling molecules of Smad protein family. CellSensor SBE-bla HEK 293T cell line (Life Technologies, Carlsbad, CA), responsive to TGF-beta was used to screen Tox21 10K compound library for identification of agonists/antagonists of the Smad signaling pathway. This cell line contains a beta-lactamase reporter gene under control of the Smad binding element (SBE) stably integrated into HEK 293T cells. Also cytotoxicity of the compounds was tested in parallel by measuring the cell viability using CellTiter-Glo assay system in the same wells.
Tox21 Assay Protocol Summary: SBE-bla HEK 293T cells were dispensed at 4,000/well in 5 uL of assay medium into black wall/clear-bottom 1536-well plates using a Multidrop Combi (ThermoFisher Scientific, Waltham, MA) dispenser. After the assay plates were incubated at 37 C and 5% CO2 for an overnight, 23 nL of compounds dissolved in DMSO, positive controls or DMSO only was transferred to the assay plate by a Pintool station (Kalypsys, San Diego, CA). Compound transfer was followed by the addition of 1 uL of 0.25 ng/mL TGF-beta1 or assay buffer using two separate tips of Flying Reagent Dispenser (FRD, Aurora Discovery, San Diego, CA). The assay plates were incubated at 37 C and 5% CO2 for 5 hr. One uL of LiveBLAzer B/G FRET substrate (Life Technologies) was added using a Flying Reagent Dispenser (FRD, Aurora Discovery, San Diego, CA) and the plates were incubated at room temperature for 2 hr. Fluorescence intensity (405 nm excitation, 460 nm and 530 nm emissions) was measured using an Envision plate reader (PerkinElmer, Shelton, CT). For cytotoxicity read, 4 uL of CellTiter-Glo reagent (Promega Corporation, Madison, WI) was added to each well of the assay plates using FRD. After 30 min incubation at room temperature, the luminescence intensity was measured using ViewLux plate reader (PerkinElmer).
For orientation: qHTS replaces the single test concentration by a dilution series.
In the case of `O=S1(=O)OC(c2ccc(O)cc2)(c2ccc(O)cc2)c2ccccc21`, the Potency result is “inactive”.
The value for `CCCCCCc1ccc(O)cc1O` was “inactive”.
Next, `O=C1O[C@H]([C@@H](O)CO)C(O)=C1O`: “inactive”; `Cc1cc(=O)oc2cc(O)ccc12`: “inactive”; `CN(C)C(=S)SC(=S)N(C)C`: “inactive”.
The value for `CC12CCC(CC1)C(C)(C)O2` was “inactive”.
In the case of `CCCCCCCCCCCC[N+](C)(C)Cc1ccccc1`, the Potency was 48 µM (active) and 33.6 µM (active) and 23.9 µM (active).
The value for `Oc1ccccc1` was “inactive”.
Next, `F[B-](F)(F)F`: “inactive”.
Next, `C[C@](N)(Cc1ccc(O)c(O)c1)C(=O)O`: “inactive”.
With `O=C1NC(=O)C(c2ccccc2)(c2ccccc2)N1`, the Potency result is “inactive”.
The value for `CNNCc1ccc(C(=O)NC(C)C)cc1` was “inactive”; that for `CCN(Cc1c(F)cccc1Cl)c1c([N+](=O)[O-])cc(C(F)(F)F)cc1[N+](=O)[O-]` was “inactive”.
In the case of `C/C=C/C=C/C(=O)O`, the Potency result was “inactive”.
On to `COc1ccc(OC(F)(F)F)cc1CN[C@H]1CCCN[C@H]1c1ccccc1`, for which the Potency result is “inactive”.
The value for `CC(=O)CCC(=O)O` was “inactive”.
On to `Cc1c(C(=O)O)c(O)cc2c1C(=O)c1c(O)c([C@@H]3O[C@H](CO)[C@@H](O)[C@H](O)[C@H]3O)c(O)c(O)c1C2=O`, for which the Potency entry is “inactive”.
The value for `CN1[C@@H]2CC(OC(=O)[C@H](CO)c3ccccc3)C[C@H]1[C@@H]1O[C@@H]12` (stereo not given in full) was “inactive”; that for `CC(=O)C(=O)O` was “inactive”.
Consider `COc1ccc2c(c1)c(CC(=O)O)c(C)n2C(=O)c1ccc(Cl)cc1`, for which the Potency entry was “inactive”.
The value for `CC(O)(P(=O)(O)O)P(=O)(O)O` was “inactive”; that for `CN1CCc2cccc3c2[C@H]1Cc1ccc(O)c(O)c1-3` was “inactive”.
Next, `O=C1c2c(O)cccc2Cc2cccc(O)c21`: “inactive”; `C=C1CC[C@H](O)C/C1=C\C=C1/CCC[C@]2(C)[C@@H]([C@H](C)CCCC(C)C)CC[C@@H]12`: “inactive”; `CCCC[P+](CCCC)(CCCC)CCCC`: “inactive”.
As to `CC1(C)S[C@@H]2[C@H](NC(=O)[C@H](N)c3ccccc3)C(=O)N2[C@H]1C(=O)O`, the Potency entry was “inactive”.
Take `CCOc1ccc(NC(C)=O)cc1`: the Potency result was “inactive”.
Turning to `O=CC(=O)c1ccccc1`, the Potency entry is “inactive”.
With `O=C(Nc1ncc([N+](=O)[O-])s1)c1cccs1`, the Potency was 10.7 µM (active).
Take `O=C1OC2(c3ccccc31)c1cc(Br)c(O)c(Br)c1Oc1c2cc(Br)c(O)c1Br`: the Potency entry was “inactive”.
The value for `Nc1c(N=Nc2ccc(-c3ccc(N=Nc4cc(S(=O)(=O)O)c5ccccc5c4N)cc3)cc2)cc(S(=O)(=O)O)c2ccccc12` was “inactive”; that for `CCCCNC(=O)NS(=O)(=O)c1ccc(C)cc1` was “inactive”.
Regarding `Nc1c2c(nc3ccccc13)CCCC2`, the Potency result was “inactive”.
The value for `O=C(O)c1ccccc1` was “inactive”.
Next, `NC1CCCCC1`: “inactive”; `CCN(CC)C(=O)c1cccc(C)c1`: “inactive”; `CS(=O)(=O)OCCCCOS(C)(=O)=O`: “inactive”.
Next, `CC(C)c1c(C(=O)Nc2ccccc2)c(-c2ccccc2)c(-c2ccc(F)cc2)n1CC[C@@H](O)C[C@@H](O)CC(=O)O`: “inactive”; `CC(=O)Nc1c(I)c(NC(C)=O)c(I)c(C(=O)O)c1I`: “inactive”; `NS(=O)(=O)O`: “inactive”.
